Assay results taken from PubChem BioAssay (Tox21).
Inconclusive results are not listed. Calls of active or inactive are those of the source. Unless noted, calls follow the shape of the dose curve; as a rule, active = well fitted curve in the direction sought with a large enough effect in the repeat runs; inconclusive = weak or mixed curves; inactive = no such curve, though single readings can be large; an effect the other way counts as inactive or inconclusive.

Legend:
[1] = qHTS assay for small molecules that induce genotoxicity in human embryonic kidney cells expressing luciferase-tagged ATAD5 (AID 651632); also: nearly all actives have a fitted effect of over 15% in size
Method in brief: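 HEK293T cells carrying luciferase-tagged ATAD5 were given compound or DMSO vehicle and incubated 16 hr at 37C, 5% CO2. Luciferase activity was read after 30 min at room temperature with Amplite; a rise signals genotoxic stress.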

[2] = qHTS assay for small molecule agonists of the p53 signaling pathway - cell viability (AID 651633; calls by dose curve;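 also: p53RE-bla HCT reporter cells with a stable beta-lactamase p53 reporter; series mostly up to about 83 µM; nearly all actives have a fitted effect of over 30% in size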)
Method in brief: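 Viability counter-read: CellTiter-Glo luminescence (30 min, room temperature) in the same p53RE-bla plates. These plates had been exposed to compounds for 16 h at 37 C.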

[3] = qHTS assay for small molecules that induce genotoxicity in human embryonic kidney cells expressing luciferase-tagged ATAD5 - cell viability (AID 651634; calls by dose curve; also: nearly all actives have a fitted effect of over 25% in size)
Method in brief: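 HEK293T cells carrying luciferase-tagged ATAD5, 2,000 cells/well, exposed to compound for 15.5 hr at 37C. Viability read as live-cell protease activity by CellTiter-Fluor fluorescence after 30 min at 37C.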

[4] = qHTS assay to test for compound auto fluorescence at 535 nm (green) in HepG2 cells (AID 720675)
[5] = qHTS assay to test for compound auto fluorescence at 460 nm (blue) in HEK293 cells (AID 720678)
Method in brief: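 HEK293 cells (2,000 per well, medium with 10% dialyzed FBS) attached for 4-5 hr at 37C, then received compound and stood overnight at 37C, 5% CO2. Blue fluorescence was read at Ex/Em 405/460 nm and expressed relative to triamterene.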

[6] = qHTS assay to test for compound auto fluorescence at 590 nm (red) in HEK293 cells (AID 720679)
Method in brief: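 HEK293 cells (2,000/well, medium with 10% dialyzed FBS) attached for 4-5 hr at 37C, received 23 nL compound and were incubated overnight at 37C, 5% CO2. Red fluorescence was then read at 540/590nm Ex/Em, referenced to Rose Bengal sodium.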

[7] = qHTS assay to test for compound auto fluorescence at 535 nm (green) in HEK293 cells (AID 720680)
[8] = qHTS assay to test for compound auto fluorescence at 460 nm (blue) in HEK293 cell free culture (AID 720681)
Method in brief: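 Blue fluorescence (Ex 405/Em 460 nm, triamterene-equivalent) was read immediately after pin transfer of compound or DMSO into medium (DMEM, 10% FBS) without cells.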

[9] = qHTS assay to test for compound auto fluorescence at 535 nm (green) in HEK293 cell free culture (AID 720682)
Method in brief: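 Cell-free medium (DMEM, 10% FBS) receives compound or DMSO by pintool. Plate read directly at Ex 485/Em 535 nm. Signal converted to fluorescein equivalency.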

[10] = qHTS assay to test for compound auto fluorescence at 590 nm (red) in HEK293 cell free culture (AID 720683)
Method in brief: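 Red-channel autofluorescence of compounds in culture medium (DMEM, 10% FBS), no cells, measured at 540/590 nm. Rose Bengal sodium is the reference fluorophore for equivalence.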

[11] = qHTS assay to test for compound auto fluorescence at 590 nm (red) in HepG2 cell free culture (AID 720684)
Method in brief: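 Plate contents were MEM with 10% FBS plus test compound or DMSO, no cells. Fluorescence was recorded with 540 nm excitation and 590 nm emission.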

[12] = qHTS assay to test for compound auto fluorescence at 535 nm (green) in HepG2 cell free culture (AID 720686)
[13] = qHTS assay to test for compound auto fluorescence at 460 nm (blue) in HepG2 cells (AID 720687)
Method in brief: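 Blue-channel autofluorescence (Ex/Em 405/460 nm, triamterene-equivalent) was measured after 1 hr compound exposure at 37 C, 5% CO2. Cells were HepG2, plated overnight at 37 C in MEM plus 10% FBS.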

[14] = biological target: Glucocorticoid receptor (Homo sapiens) (UniProt P04150); assay: qHTS assay to identify small molecule agonists of the glucocorticoid receptor (GR) signaling pathway (AID 720691; active = well fitted activation curve with a large enough effect in the signal ratio in the repeat runs, not every such curve was filed as active; the % refers to the signal ratio)
Method in brief: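 GR-bla HeLa cells carrying a GRE-driven beta-lactamase reporter, exposed to compounds for 18 h at 37 C. Reporter activation read as fluorescence after 2 h with LiveBLAzer B/G FRET substrate at room temperature.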

[15] = biological target: Glucocorticoid receptor (Homo sapiens) (UniProt P04150); assay: qHTS assay to identify small molecule antagonists of the glucocorticoid receptor (GR) signaling pathway (AID 720692; active = well fitted inhibition curve with a large enough effect in the signal ratio in the repeat runs, not every such curve was filed as active; the % refers to the signal ratio)
Method in brief: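 GR-bla HeLa cells carrying a GRE-driven beta-lactamase reporter received compound after 4 h plating, then dexamethasone (5 nM final). After 18 h at 37C, the FRET substrate was loaded for 2 h at room temperature and fluorescence read.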

[16] = qHTS assay for small molecule disruptors of the mitochondrial membrane potential - cell viability (AID 720634; calls by dose curve;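 also: human HepG2 liver cancer cells; series mostly up to about 83 µM; nearly all actives have a fitted effect of over 20% in size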)
Method in brief: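 HepG2 cells, 2,000 per well, attached overnight, then treated 1 hr at 37 C, 5% CO2. Viability read as ATP by CellTiter-Glo luminescence after 30 min at room temperature. Read in the same wells as the m-MPI membrane-potential dye assay.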

[17] = qHTS assay to test for compound auto fluorescence at 460 nm (blue) in HepG2 cell free culture (AID 720685)
Method in brief: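 Compound (23 nL) or DMSO pinned into cell-free MEM with 10% FBS; blue fluorescence read at 405/460 nm excitation/emission, expressed as auto-fluorescence equivalency to triamterene.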

[18] = qHTS assay to test for compound auto fluorescence at 590 nm (red) in HepG2 cells (AID 720674)
Method in brief: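 We screened compounds on adherent HepG2 cells, incubating them for an hour at 37 C in 5% CO2 before reading emission at 590 nm under 540 nm excitation; values reflect equivalence to Rose Bengal sodium fluorescence.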

[19] = qHTS assay for small molecule disruptors of the mitochondrial membrane potential (AID 720635)
Method in brief: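 Mitochondrial membrane potential tracked with Mito-MPS dye, red aggregates (ex 540/em 590 nm) against green monomers (ex 490/em 535 nm). Compound treatment 1 hr at 37C, dye 30 min in HepG2.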

Measured: Potency

Glucocorticoid receptor (Homo sapiens), sequence (P04150 whole entry, looked up): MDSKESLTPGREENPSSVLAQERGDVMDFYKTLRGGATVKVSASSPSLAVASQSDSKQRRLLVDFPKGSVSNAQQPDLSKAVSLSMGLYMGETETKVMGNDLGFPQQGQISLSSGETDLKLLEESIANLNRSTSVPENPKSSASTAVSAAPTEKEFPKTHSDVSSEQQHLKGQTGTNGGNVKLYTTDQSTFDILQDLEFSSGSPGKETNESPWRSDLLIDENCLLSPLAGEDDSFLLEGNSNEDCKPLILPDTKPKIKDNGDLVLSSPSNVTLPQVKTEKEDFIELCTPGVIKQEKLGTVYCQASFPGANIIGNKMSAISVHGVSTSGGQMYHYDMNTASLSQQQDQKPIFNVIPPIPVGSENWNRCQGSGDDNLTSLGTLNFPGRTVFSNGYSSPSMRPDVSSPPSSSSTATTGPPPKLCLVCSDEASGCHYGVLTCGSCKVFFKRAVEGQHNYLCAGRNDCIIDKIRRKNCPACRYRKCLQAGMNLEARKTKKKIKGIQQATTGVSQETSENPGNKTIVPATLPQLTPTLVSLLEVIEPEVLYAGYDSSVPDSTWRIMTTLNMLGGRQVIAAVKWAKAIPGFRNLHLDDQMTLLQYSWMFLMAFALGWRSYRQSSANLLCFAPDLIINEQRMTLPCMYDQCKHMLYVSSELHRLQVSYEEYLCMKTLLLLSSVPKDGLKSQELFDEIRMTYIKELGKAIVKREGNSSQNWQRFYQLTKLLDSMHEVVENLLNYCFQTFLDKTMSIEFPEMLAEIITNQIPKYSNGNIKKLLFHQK

CCN[C@H](C)Cc1cccc(C(F)(F)F)c1
not listed: [16] | [17] | [18] | [19]
inactive: all other assays above

C=C1C[C@@H]2[C@H](CC[C@]3(C)C(=O)CC[C@@H]23)[C@@]2(C)C=CC(=O)C=C12
not listed: [14] | [15] | [18] | [19]
inactive: all other assays above

NNC(N)=O
not listed: [15] | [16] | [19]
inactive: all other assays above

CC[C@H](O)C(C[C@H](C)N(C)C)(c1ccccc1)c1ccccc1
not listed: [2] | [7] | [19]
inactive: all other assays above

CN(C)CCc1c[nH]c2cccc(OP(=O)(O)O)c12
not listed: [2] | [14] | [15]
inactive: all other assays above

O=[N+]([O-])c1cccc(CCl)c1
not listed: [1] | [3] | [19]
inactive: all other assays above

CCOC1Oc2ccc(OS(C)(=O)=O)cc2C1(C)C (stereo not drawn)
not listed: [14] | [15] | [16]
inactive: all other assays above

CS(=O)(=O)c1ccc(C(=O)C2C(=O)CCCC2=O)c(Cl)c1COCC(F)(F)F
not listed: [2] | [15] | [19]
inactive: all other assays above

C=C(C)[C@H]1CN[C@H](C(=O)O)[C@H]1CC(=O)O
not listed: [2] | [3] | [19]
inactive: all other assays above

CN(C)CCN(C)C
not listed: [2] | [15] | [19]
inactive: all other assays above

CCOC(=O)C(Cl)Cc1cc(-n2nc(C)n(C(F)F)c2=O)c(F)cc1Cl (stereo not drawn)
not listed: [2] | [15] | [16] | [19]
inactive: all other assays above

CN1C(=O)COc2c(C(=O)NC3CN4CCC3CC4)cc(Cl)cc21 (stereo not drawn)
not listed: [4] | [14] | [15] | [19]
inactive: all other assays above
